The source made the active and inactive calls. How the source made its calls: active means hit-call score of the fitted dose curve at least 0.9, where 1 is the maximum; inactive means score below 0.9.
Target: Paired box protein Pax-6 (Homo sapiens) (UniProt P26367)
Test: ATG_Pax6_CIS: Attagene CIS-FACTORIAL HepG2 Assay for human Paired Box 6 (PAX6) (AID 2282956)
Conditions: HepG2 CIS-FACTORIAL PAX6 reporter transcription, RNA readout; actives raise or lower the signal
Method: ATG_CIS is a cell-based, multiplexed-readout assay that uses HepG2, a human liver cell line, with measurements taken at 24 hours after chemical dosing in a 24-well plate.ATG_Pax6_CIS is one of 52 assay component(s) measured or calculated from the ATG_CIS assay. It is designed to make measurements of mRNA induction, a form of inducible reporter, as detected with fluorescence intensity signals by Reverse transcription polymerase chain reaction (RT-PCR) and Capillary electrophoresis technology.Data from the assay component ATG_Pax6_CIS was analyzed into 1 assay endpoint. This assay endpoint, ATG_Pax6_CIS, was analyzed with bidirectional fitting relative to DMSO as the negative control and baseline of activity. Using a type of inducible reporter, measures of mRNA for gain or loss-of-signal activity can be used to understand the reporter gene at the transcription factor-level as they relate to the gene PAX6. Furthermore, this assay endpoint can be referred to as a primary readout, because this assay has produced multiple assay endpoints where this one serves a reporter gene function. To generalize the intended target to other relatable targets, this assay endpoint is annotated to the dna binding intended target family, where the subfamily is paired box protein.
Human liver HepG2 cells are transiently transfected with multiple reporter transcription units (MRTUs) in 6-well plates using FuGene 6 reagent (Roche; 3 ml FuGene/1 mg DNA). The MRTU constructs are regulated by a cis-regulating element (promoter). […] A major difference between the CIS and TRANS system is that in CIS activities of endogenous TFs are measured, whereas the TRANS assay evaluates changes in activities of exogenous, chimeric NR-Gal4 proteins. […] At the end of 24 hour incubation, total RNA was isolated using TriZol reagent (Invitrogen). The isolated RNA is then reverse-transcribed using oligo(dT) primer and Mo-MLV reverse transcriptase (Invitrogen) with DNAse I (Ambion) treatment for 30 min. The one-tenth of the produced cDNA was amplified by PCR using Taq DNA polymerase (Invitrogen) and two reporter sequence-specific primers. The PCR products were fluorescently labeled by primer extension with 6-arboxyfluorescein (6-FAM) 5'-labeled reporter sequence-specific primer (2 min at 95 C, 20 s at 68 C and 10 min at 72 C) and these products were digested with 5U of HpaI (New England Biolabs) for 2h at 37 C. The fragments were purified using Qiaquick PCR columns (Qiagen), analyzed on an ABI 3130xL genetic analyzer (Applied Biosystems) with peak positions identified by using a set of X-rhodamine (ROX)-labeled MapMarker1000 molecular weight standards (BioVentures). The raw capillary electrophoresis data was processed using Attagraph software (Attagene).

Sequence of Paired box protein Pax-6 (Homo sapiens) (P26367 whole entry, looked up): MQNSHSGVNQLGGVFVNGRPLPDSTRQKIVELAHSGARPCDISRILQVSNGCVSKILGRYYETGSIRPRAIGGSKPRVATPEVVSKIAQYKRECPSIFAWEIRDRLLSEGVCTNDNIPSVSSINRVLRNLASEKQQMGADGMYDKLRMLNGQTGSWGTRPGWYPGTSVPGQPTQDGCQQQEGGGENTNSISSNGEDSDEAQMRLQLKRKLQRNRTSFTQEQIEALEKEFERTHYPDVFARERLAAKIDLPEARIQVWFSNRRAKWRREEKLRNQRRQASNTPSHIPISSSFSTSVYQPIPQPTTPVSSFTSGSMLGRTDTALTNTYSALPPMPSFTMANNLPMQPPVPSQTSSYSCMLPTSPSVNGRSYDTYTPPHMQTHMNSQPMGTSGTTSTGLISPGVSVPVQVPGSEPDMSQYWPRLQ

Compound	outcome	AC50
CCCCCCCC(=O)OCC(COC(=O)CCCCCCC)OC(=O)CCCCCCC	inactive	–
CC1(C)CC(O)CC(C)(C)N1[O]	inactive	–
O=C(O)CCCC(=O)O	inactive	–
CCN1CN(CC)CN(CC)C1	inactive	–
CCOC(=O)/C=C\C(=O)OCC	inactive	–
Fc1ccc(Br)cc1	inactive	–
CC(=O)c1ccccc1O	inactive	–
CCCCCCOc1ccc(N)cc1	inactive	–
COC(=O)c1ccccc1C	inactive	–
CC(=O)CCC1=C(C)CCCC1(C)C	inactive	–
Cc1cccc(C(C)(C)C)c1O	inactive	–
O=C(Cl)c1c(Cl)c(Cl)c(C(=O)Cl)c(Cl)c1Cl	inactive	–
CC(C)=NNC(N)=S	inactive	–
CC1=CC=C(C(C)C)CC1	inactive	–
O=C(O)CC(C(=O)O)S(=O)(=O)O (stereo not given)	inactive	–
CC(C)c1ccc(O)c(C(C)C)c1	inactive	–
CC(CC=O)CC(C)(C)C (stereo not given)	inactive	–
Clc1cc(Cl)c(Cl)c(Cl)c1Cl	inactive	–
O=C1CCCN1C1CCCCC1	inactive	–
Oc1ccccc1Cc1ccccc1O	–	100 µM (active)

Compound	outcome	AC50
Cc1ccc(C)c(OCCCC(C)(C)C(=O)O)c1	inactive	–
CC(C)CCOCc1ccccc1	inactive	–
CC(C)(c1ccccc1)c1ccc(Nc2ccc(C(C)(C)c3ccccc3)cc2)cc1	inactive	–
CCOC(=O)CC(=O)c1ccccc1	inactive	–
CCOC(=O)C1=NOC(c2ccccc2)(c2ccccc2)C1	inactive	–
C=CCCCCCCCCOC(C)=O	inactive	–
COC(Cc1ccccc1)OC	inactive	–
COC(C=C(C)CCC=C(C)C)OC	inactive	–
Cc1ccc([N+](=O)[O-])cc1N	inactive	–
CC(C)(C)C1CCC(=O)CC1	inactive	–
CCCCCCCCCCCC(=O)N(C)CC(=O)O	inactive	–
COc1ccc(-c2coc3cc(O)cc(O)c3c2=O)cc1	inactive	–
O=C(O)c1ccc2c(c1)C(=O)OC2=O	inactive	–
C=CCCCCCCCCC=O	inactive	–
N#Cc1ccc(C2CCCc3cncn32)cc1 (stereo not given)	inactive	–
C=CCOC(=O)c1ccc(C(=O)OCC=C)c(C(=O)OCC=C)c1	inactive	–
CCCC(C)C(=O)OCC (stereo not given)	inactive	–
CC(=O)OC(C)c1ccccc1 (stereo not given)	inactive	–
CCCCc1ccc(Cl)cc1	inactive	–
CCCCCCCCCCCC(=O)OCC	inactive	–

Source: PubChem BioAssay (EPA / NIEHS)
